Compound activity from PubChem BioAssay.
aSyn 5UTR act = Activators working through SNCA 5'UTR binding (MLPCN); alpha-synuclein 5'UTR reporter, activators screen; activity score, % (tested at 7.5 µM), hits read low; hit rate 7.1% among 300,000; AID 1814; in the data active = activity score below about -60%
An asterisk follows results filed as active. The list is a sample of the results.

SMILES	aSyn 5UTR act
Clc1ccccc1-c1ncc2ccccn12	-98*
CCC(C)c1ccc(NC(=O)c2[nH]c(C)c(C(C)=O)c2C)cc1 (centres undefined)	-149*
Cn1cccc1CNC(=O)Nc1ccc(Cl)cc1	-115*
CCOC(=O)c1sc2nc(CSc3ccccc3)nc(N3CCCN(C)CC3)c2c1C	78
Cc1cc(C(=O)COC(=O)c2ccc[nH]c2=O)c(C)n1C	-68*
COc1ccc(C(=O)CNc2ccccc2C#N)cc1	-93*
O=C1C(Cl)=C(NCc2cccnc2)C(=O)c2ccccc21	-141*
Cc1ccc(-c2nc(C#N)c(NCC3CCCO3)o2)cc1 (centres undefined)	-88*
C=CCOC(=O)/C(=C\c1ccccc1)NC(=O)c1ccc(C)cc1	-175*
CCCNc1nc(Cl)nc(Nc2ccc(Cl)cc2)n1	-63*
CCOC(=O)c1sc(NC(=O)CSc2nccn2C)nc1C	-112*
Cc1ccnc(NC(=O)CCc2c[nH]c3ccccc23)c1	-71*
O=C(NC(=S)NNC(=O)c1ccccc1O)c1ccco1	-99*
Cc1nc(-c2noc(-c3ccccc3Cl)n2)c(C(F)(F)F)o1	-142*
Cc1ccc(C(=O)Nc2cccc3cccnc23)cc1C	-87*
CCOC(=O)c1sc(NC(=O)Nc2cccc(Cl)c2)cc1C	-110*
Clc1nc2ccccc2cc1-c1nnn(-c2ccccc2)n1	-160*
Cc1ccc(Cc2cnc(NC(=O)c3cccs3)s2)cc1	-91*
O=C(NCCc1ccccc1)Nc1ccc(Cl)cc1	-178*
CCN1CCN(/C=N/c2nc(C)cs2)CC1	-83*
CC(/C=N/NC(=O)Cc1cccs1)=C\c1ccco1	-98*
O=C(COc1ccccc1Cl)Nc1ccc2oc(=O)ccc2c1	-72*
Cc1cc(/C=C2/NC(=O)N(c3ccccc3)C2=O)c(C)n1C(C)C	-64*
C=C(C)CSc1nc2ncc(Cl)cc2[nH]1	-74*
CC1CCCN(C(=O)CSc2cnc3ccccc3n2)C1 (centres undefined)	-154*
SMILES	aSyn 5UTR act
O=C(CCS(=O)(=O)c1ccccc1)N1CCN(c2ccc(F)cc2)CC1	-79*
O=C(NCc1cccnc1)/C(=C/c1ccc(-c2cccc(Cl)c2)o1)S(=O)(=O)c1ccccc1	-193*
Cc1ccn2c(NC3CCCC3)c(-c3cccs3)nc2c1	-116*
CS(=O)(=O)Oc1ccc2c(c1)O/C(=C\C=C\c1ccccc1)C2=O	-81*
O=C(Nc1nnc(CCc2ccccc2)s1)c1ccco1	-87*
CC(/C=N/NC(=O)c1cccs1)=C\c1ccco1	-176*
O=C(COc1ccc(Cl)cc1Cl)Nc1cccc(-c2ccc(N3CCOCC3)nn2)c1	-72*
O=C(Nc1ccc(S(=O)(=O)NCc2ccco2)cc1)c1ccc2ccccc2n1	-66*
C=CCNc1oc(/C=C/c2ccccc2)nc1C#N	-152*
CC(=O)c1ccc(N2Cc3ccccc3C2=NC(=O)c2cccs2)cc1	-69*
COc1ccc(-c2csc(Nc3ncccn3)n2)cc1C	-76*
O=C1CCCC2=C1C(c1ccco1)Nc1ccc(C(=O)c3ccccc3)cc1N2 (centres undefined)	-81*
CCn1cc(Br)c(C(=O)Nc2cccc(SC)c2)n1	-141*
COc1ccc(N=C2C(=Nc3ccc(OC)cc3)N(c3ccccc3)C(=S)N2C(=O)c2ccc(Cl)cc2)cc1	-200*
O=C(Nc1ccc([N+](=O)[O-])cc1)c1ccccc1F	-154*
O=C(N/N=C/c1ccccc1O)C1CC(=O)N(c2ccc(Cl)cc2)C1 (centres undefined)	83
CCCCNC(=O)c1nnn(-c2ccccc2)c1N	-140*
COc1ccccc1-c1nnc(SCc2nc3ccccc3s2)n1C	-109*
CC1CCC(NC(=O)C2CCN(c3c4c(nc5ncnn35)CCC4)CC2)CC1 (centres undefined)	-65*
O=C(NCC1CCCO1)c1ccc2c3n(nc2c1)-c1ccccc1CO3 (centres undefined)	-103*
COc1ccc(-c2csc(=NCCO)n2-c2ccccc2)cc1	-99*
Cc1ccc2cc(CCNC(=O)c3ccco3)c(=O)[nH]c2c1C	-138*
C/C(=N\NC(=O)c1ccco1)c1ccc(NC(=O)c2ccccc2)cc1	-126*
COc1cccc(NC(=O)C2COc3ccccc3O2)c1 (centres undefined)	-201*
Nc1[nH]n(-c2ccccc2)c(=O)c1N=Nc1ccc2ncsc2c1	-78*
SMILES	aSyn 5UTR act
Cc1cc(C(=O)NCCc2ccccc2)ccc1[N+](=O)[O-]	-116*
COCC(=O)Nc1c(C(=O)Nc2cccc(OC)c2)oc2ccccc12	-218*
Cc1ccc(/C=N/N2CCN(c3ccccn3)CC2)o1	-80*
Cn1ccnc1SCC(=O)Nc1ccc2c(c1)OCO2	-107*
Cc1ccc(O)c(N=Nc2ccc(S(=O)(=O)N3CCCC3)cc2)c1	-70*
O=C(Nc1ccc2c(c1)oc1ccccc12)N1CCOCC1	-140*
COc1ccc(C(=O)Nc2nc(-c3cccs3)c(NC(C)=O)s2)cc1	-83*
Cc1cc(C(=O)CSc2ccc(F)cc2)cc(C)c1O	-109*
O=C(Nc1nnc(-c2ccc3c(c2)CCCC3)o1)C1CCCCC1	-84*
O=C(NNC(=S)Nc1cccc(Cl)c1)c1ccccc1	-104*
Fc1ccc(NC(=S)N2N=CCC2c2ccccc2)cc1 (centres undefined)	-101*
Cc1ccc(S(=O)(=O)N2CCCCC2CCNC(=O)C(=O)NCCc2ccco2)cc1 (centres undefined)	-102*
COc1cccc(NC(=O)c2ccc(C(=O)c3ccccc3)o2)c1	-147*
O=C(NCCc1ccc(Cl)cc1)C1CCC(CNc2nc(=S)[nH]c3ccccc23)CC1 (centres undefined)	65
COc1ccc(N2C(=O)c3ccccc3NC23CCC(C)CC3)cc1 (centres undefined)	-106*
Nc1nc(-c2ccc(Oc3ccccc3)cc2)cs1	-123*
O=C(N=C1c2ccccc2CN1c1ccc(F)c(F)c1)c1cccnc1	-84*
CN(C)Cc1ccccc1Sc1ccc2c(c1)CCCC2	104
C/C(CC(=O)Nc1ccc(Cl)cc1C(F)(F)F)=N\NC(=O)c1ccccn1	-127*
Cc1occc1-c1nnc(SCC(=O)Nc2ccccn2)o1	-115*
COc1ccc(OC)c2sc(N3CCCCC3)nc12	-62*
Cc1cc(C)c2nc(N(CCCN(C)C)C(=O)C3=COCCO3)sc2c1	-91*
Cc1ccc(/C=C2\SC(=S)N(CCCC(=O)Nc3cc(C)on3)C2=O)cc1	58
Cc1ccc(/C=C/c2nc3ccccc3c(=O)[nH]2)cc1	68
CCOc1ccc(S(=O)(=O)N(CC(=O)N/N=C/c2ccc(-c3ccc([N+](=O)[O-])cc3)o2)c2ccccc2)cc1	-72*
SMILES	aSyn 5UTR act
O=[N+]([O-])c1ccc(C2=Nc3cc(Cl)ccc3OC2)cc1	-149*
CCCc1nn(C)c(C(=O)Nc2cccc(CC)c2)c1Cl	-84*
COc1ccc(C(=O)Nc2cccc(-c3ccc(N4CCOCC4)nn3)c2)cc1OC	-70*
Cc1ccc(S(=O)(=O)/N=C(/NC(=S)Nc2ccccc2)c2ccccc2)cc1	-126*
CN(C)CCCN(C(=O)c1ccc2c(c1)CCCC2)c1nc2ccc(F)cc2s1	-157*
CCOc1ccccc1-c1nc(-c2ccc(NC(=O)c3ccc(Br)o3)cc2)no1	-136*
CCOC(=O)c1cn(-c2ccc([N+](=O)[O-])cc2)c2cc(Cl)c([N+](=O)[O-])cc2c1=O	-110*
c1ccc(-n2cnc3cc(NCc4ccccn4)ccc32)cc1	-66*
O=C(Nc1nnc(S(=O)(=O)N2CCCCCC2)s1)c1ccccc1	-65*
C/C(=N/Nc1ccnc2cc(Cl)ccc12)c1ccc(N)cc1	-177*
Cc1nonc1OCCCNc1ccc([N+](=O)[O-])cc1Cl	-84*
COC(=O)C(C)N1C(=O)S/C(=C/c2cc(C)n(-c3ccccn3)c2C)C1=O (centres undefined)	-83*
Cc1ccc(CC(=O)c2ccc(Cl)cc2)cc1	-83*
c1csc(-c2cnc3ccccc3n2)c1	-108*
Cn1nnc(NC(=O)c2ccc3ccccc3c2)n1	-63*
